Bioassay records: PubChem, National Center for Advancing Translational Sciences (NCATS)
Compounds with a hit are over-represented: about 8% of the library has one in this group of screens.
FMDV antiviral = High Throughput Screening for Foot and Mouth Disease Virus Antivirals. FMDV antiviral cell-based qHTS. Potency, µM (top dose mostly 57.9 µM), without a hit: at the highest dose activity change, negative = inhibition, most hits filed as inhibitors. 410,000 compounds, 1.2% hits. AID 1159524, 2015; calls by dose curve; tested in HEK293T cells; further: read-out not given here; potency means the concentration at half of the fitted maximal effect; on the % scale 0 is the no-effect control and ±100 the full control effect; nearly all actives have a fitted effect of over 45% in size
HCMV inh = qHTS Assay for inhibitors of the human cytomegalovirus (HCMV); activity change, negative = inhibition, % at 57.5 µM; 410,000 compounds, 4.5% hits; HFF cells, HCMV-luciferase reporter, 72 h; hits give low values; in the data active means activity change below about -60%; inconclusive means no clear call, values can overlap the other calls; inactive means above about -39%; further: on the % scale 0 is the no-effect control and ±100 the full control effect
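After 16 h attachment at 37C, HFF cells received test compound and HCMV-luciferase (1 PFU/cell); reporter luminescence read 72 h later, data normalized against buffer-only and known inhibitor Salinomycin.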
HCV inhibitor = qHTS Assay for Inhibitors of Hepatitis C Virus (HCV); 340,000 compounds, 3.4% hits; Potency, µM (highest dose often 41.8 µM), without a hit: top-dose activity change, negative = inhibition, actives largely listed as inhibitors; Huh7.5.1 HCVcc-Cre infection, luciferase reporter, 44 h; AID 651820, 2012; active means well fitted inhibition curve with a large enough effect; inconclusive means small, poorly fitted or top-dose-only effect, or another doubt; inactive means no such curve, though single readings can be large or run the other way; further: potency means the concentration at half of the fitted maximal effect; on the % scale 0 is the no-effect control and ±100 the full control effect
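Whole-lifecycle infectious HCVcc-Cre system; cells 1,000/well, compound then virus (~0.5 moi) added 4 h after plating, 44 h culture. Luciferase read 15 sec following 15 min substrate incubation, room temp.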
SARS PLpro yeast = qHTS of Yeast-based Assay for SARS-CoV PLP. S. cerevisiae expressing SARS-CoV PLpro, growth rescue. Potency, µM (titrated, usually from 32.9 µM), for inactives: at the highest dose activity, positive = growth rescue, hits mostly activators. 330,000 compounds, 0.19% hits. AID 485353, 2010; calls by dose curve; further: potency means the concentration at half of the fitted maximal effect; 0% is about no effect; nearly all actives have a fitted effect of over 55% in size
MARV entry inh = qHTS for inhibitors of binding or entry into cells for Marburg Virus | Marburg virus pseudotyped entry inhibition, cell reporter | Potency, µM (top dose mostly 37.8 µM), without a hit: at the top dose activity change, negative = inhibition, hits mostly inhibitors | 300,000 compounds, 1.8% hits | AID 540276, 2011; calls by dose curve; tested in HEK293 cells; further: potency means the concentration at half of the fitted maximal effect; on the % scale 0 is the no-effect control and ±100 the full control effect
Lassa entry inh = qHTS for Inhibitors of binding or entry into cells for Lassa Virus; Lassa virus pseudotype entry inhibition, cell reporter; 300,000 compounds, 1.2% hits; Potency, µM (series often up to 37.9 µM), for the others: top-dose activity change, negative = inhibition, most hits filed as inhibitors; calls by dose curve; tested in HEK293 cells; further: potency means the concentration at half of the fitted maximal effect; on the % scale 0 is the no-effect control and ±100 the full control effect; nearly all actives have a fitted effect of over 50% in size
The depositor's hits bear a star; ? = inconclusive; . = no result shown; ! = not active in a repeat; [ ] = another dose, or the depositor's remark.

SMILES | FMDV antiviral | HCMV inh | HCV inhibitor | SARS PLpro yeast | MARV entry inh | Lassa entry inh
O=C(c1ccc(-c2ccc([N+](=O)[O-])cc2)o1)N1CCN(S(=O)(=O)c2cccs2)CC1 | ? | -61* | 8% | -1% | -9% | -12%
O=C(CNc1cccc2ccccc12)N/N=C/c1cccc(Oc2ccccc2)c1 | -2% | -61* | -5% | -15% | -32% | -15%
COc1ccc2nc(C)cc(SCC(=O)N/N=C/c3ccccc3)c2c1 | ? | -60* | -2% | 22% | -10% | ?
Cc1ccc(NC(=S)N2CCC(c3ccccc3)C2)c(Cl)c1 (stereo unspecified) | 2% | 13 | 3% | -5% | ? | 10µM*
Cc1cc(C)cc(NC(=O)c2cnn(-c3ccccc3)c2C2CCNCC2)c1 | -12% | -86* | -1% | 2% | . | .
COc1ccc(-c2nc(CSCC(=O)N3CCN(c4ccccc4F)CC3)c(C)o2)cc1 | 32µM* | ? | . | . | ? | -28%[46.1 µM]
COC(=O)C(=C/C(C)=C/c1cccnc1)C(=O)OC | 22µM* | ? | -20% | -2% | ? | -18%[46.1 µM]
COc1cc2c(C(=O)N3CCN(c4ccccc4C)CC3)c(C)oc2cc1Br | ? | -37 | 11µM* | -3% | -4% | -3%
CN(c1ccccc1)S(=O)(=O)c1cccc(NC(=O)COC(=O)C2CCCCC2)c1 | 14% | 20 | -2% | -1% | . | .
CCc1ccccc1NC(=O)Cn1cc(C(=O)c2ccc(Cl)cc2)c(=O)c2ccc(C)nc21 | -10% | 10 | . | . | . | 19%[46.1 µM]
COc1ccc(CC(=O)N(Cc2nc(-c3ccc(C)cc3)no2)C(C)C)cc1 | -18% | -22 | . | . | -29%[46.1 µM] | 1%[46.1 µM]
CN1CCN(S(=O)(=O)c2ccc(NC(=O)c3ccc([N+](=O)[O-])cc3)cc2)CC1 | 14% | -62* | 7% | . | ? | 29%[46.1 µM]
Cc1ncc2c(c1CNC(=O)c1ccc3c(c1)OCO3)CCN(C(=O)c1scc3c1CCCC3)C2 | -16% | . | . | . | . | .
CC(C)N(CCNC(=O)COc1ccc2oc3c(c2c1)CCCC3)C(C)C | 0% | -20 | 13µM* | -3% | ? | -24%[46.1 µM]
Cc1ccc(-n2ncc3c(NCc4cccnc4)ncnc32)c(C)c1 | ? | ? | 10µM*! | -32% | ? | ?
CCOC(=O)c1c(S(=O)(=O)N2CCC(C(=O)NCc3cccc(C)c3)CC2)c(C)n(C)c1C | 1% | 7 | . | . | . | 0%[46.1 µM]
O=C(N/N=C/C1=C(N2CCOCC2)C(=C\c2ccccc2)/CC1)Nc1ccccc1 | -1% | -71* | ? | 4% | ? | -5%
COc1ccc(C(=O)NC(c2ccccc2Cl)c2cc(Cl)c3cccnc3c2O)cc1 (stereo unspecified) | -13% | -98* | . | . | . | ?
CCN(C(=O)CSc1nc2ccccc2nc1Cc1cccc(OC)c1)c1cccc(C)c1 | -24% | 13 | . | . | . | 7.1µM*
COC(=O)[C@H]1C[C@@]2(O)CN(S(=O)(=O)c3ccc(C)cc3)C[C@@]2(OC(=O)NC2CC2)C[C@H]1C(=O)OC | -8% | -20 | . | . | . | .
CN[C@@H]1C[C@@H](c2ccc(Cl)c(Cl)c2)c2ccccc21 | . | . | . | -8% | 4.6µM* | 13µM*
O=c1c(O)c(-c2ccc(O)cc2)oc2cc(O)cc(O)c12 | 51% | . | 6.3µM* | . | . | .
CC(C)CO/N=C1\C[C@@H](O)[C@@H](O)[C@@H]2[C@@H]3C(=O)N(Cc4ccccc4)C(=O)[C@@H]3CC[C@H]12 | . | . | . | . | 1%[14.2 µM] | .
O=c1[nH]cnc2c1sc1nc(C(F)F)cc(-c3ccccc3)c12 | -7% | 14 | ? | 3% | 5% | -13%
COc1ccc(OC(F)(F)F)cc1CC1(C)C(=O)Nc2ccc(-c3ccsc3)cc21 (stereo unspecified) | 0% | -82* | . | . | . | .
SMILES | FMDV antiviral | HCMV inh | HCV inhibitor | SARS PLpro yeast | MARV entry inh | Lassa entry inh
Cc1cc(C)c(NC(=O)COC(=O)C2=COCCO2)c(Cl)c1 | -10% | -7 | -4% | . | 4% | -1%
Cc1onc(-c2c(Cl)cccc2Cl)c1C(=O)Nn1cnnc1 | -11% | 1 | 5% | 0% | 19% | 2%
COc1cc(=O)n2c(c1C(=O)NCc1ccco1)CCN(Cc1ccc3ccccc3c1)CC2 | -12% | . | . | . | . | .
CCN1/C(=C/c2cc[n+](C)cc2)C=Cc2cc(C)ccc21 | 5µM* | -100* | 5µM* | 6% | ? | ?
CN(C)C(=O)Oc1ccc(-c2cn3cc(C(F)(F)F)ccc3n2)cc1 | 12% | -28 | 3% | 11% | -18% | 13%
Cc1ccc(C(C)C)c(OCc2nn(CC(=O)c3ccc(Cl)cc3)c3[n+]2CCCCC3)c1 | 32µM* | -112* | ? | -3% | ? | ?
C[C@@H]1[C@H]2[C@@H]3CC[C@@H](C3)[C@H]2CN[C@H]1c1cn(Cc2ccccc2)c2ccccc12 | 0% | -5 | 22µM* | -1% | . | .
COc1ccc(Cl)cc1NC(=O)CSc1nc(-c2ccco2)cc(C(F)(F)F)n1 | 0% | ? | . | . | ? | -11%[46.1 µM]
CC(C)c1ccc(S(=O)(=O)c2nnn3c2nc(NC2CCCC2)c2sccc23)cc1 | 1% | 32 | . | . | . | 2%[46.1 µM]
CSc1nc(N)nc2c1ncn2CC(=O)N1CCN(Cc2c(C)cc(C)cc2C)CC1 | ? | -30 | 1.4µM* | 1% | . | .
N#CCCN(Cc1ccccc1)C(=O)CCC(=O)c1ccc(F)cc1 | -9% | -20 | . | . | . | .
Oc1ccc(NC(=S)Nc2ccc(F)cc2)cc1 | 20% | -34 | 5% | -3% | . | .
CC(C)(C(=O)Nc1ccccc1)n1cc(NC(=O)c2ccc3ccccc3n2)cn1 | . | 59 | . | . | . | .
COC(=O)c1cc(C(=O)OC)cc(N2C(=O)CC(NNC(=O)c3ccc(C)cc3)C2=O)c1 (stereo unspecified) | 7% | 2 | 39% | 14% | ? | 0.79µM*
CC1=Nc2cc(C(=O)NC3CCCC3)ccc2Sc2ccc(C)cc21 | -2% | -93* | . | . | ? | -33%[46.1 µM]
CC(C)C(=O)NC(c1ccc(Cl)cc1Cl)c1ccc2cccnc2c1O (stereo unspecified) | 24% | -104* | 2.2µM* | ? | . | .
CCCCOP(=O)(OCCCC)C(O)c1ccc(F)cc1 (stereo unspecified) | 79% | 13 | 3% | 2% | 7% | ?
Cc1ccc(NC(=S)NCc2ccc3[nH]c4c(c3c2)CCCC4)cc1 | -22% | ? | -35% | -15% | ? | ?
Cc1ccc(C)c(CN2C(=O)c3ccccc3S(=O)c3ccc(C(=O)NCCCN4CCCC4)cc32)c1 (stereo unspecified) | -5% | ? | 7.1µM* | 3% | . | .
